Here are results for 27 compounds from PubChem BioAssay (EPA / NIEHS).

Where “and” joins values, the source holds several entries; their conditions need not be identical. Identical values can stand only once. Results filed as inconclusive are left out. Calls of active or inactive are those of the source. Rule for the calls, unless noted: active = hit-call score of the fitted dose curve at least 0.9, where 1 is the maximum; inactive = score below 0.9.

Usually AC50 stands for the concentration giving half of the maximal activity seen.

The nature of one assay: CCTE_Harrill_HTTr_CellCount_MCF7: CCTE's Cell Proliferation Assessment for the High-Throughput Transcriptomics (HTTr) Platform, Harrill Lab (AID 2284012; active = hit-call score of the fitted dose curve at least 0.9, where 1 is the maximum;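 note: count of Hoechst-stained nuclei per well by high-content imaging in MCF-7 cells; cells exposed to compound for six hours; intended direction is loss of nuclei count meaning fewer cells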). The method in brief:
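Chemicals in eight-point dilution series are added to MCF-7 cells for six hours, nuclei are stained with Hoechst and imaged, and per-well nuclei counts are fitted in both directions relative to DMSO controls.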
On to `CSc1nc(NC(C)C)nc(NC(C)C)n1`, for which the compound was called inactive.

Regarding `CCc1cccc(C)c1N(C(=O)CCl)C(C)COC` (stereo unspecified), the result was inactive.

As to `CC(C)=CC1C(C(=O)OCN2C(=O)C3=C(CCCC3)C2=O)C1(C)C` (stereo unspecified), the result was inactive.

For the compound `CCc1cnc(C2=NC(C)(C(C)C)C(=O)N2)c(C(=O)O)c1` (stereo unspecified), the result was inactive.

As for `Nc1c(Cl)cc([N+](=O)[O-])cc1Cl`, the compound was called inactive.

In the case of `COP(=O)(OC)C(O)C(Cl)(Cl)Cl` (stereo unspecified), the compound was classed as inactive.

Regarding `CNC(=O)Oc1cccc2c1OC(C)(C)O2`, the outcome was inactive.

Take `CCCOCC(=Nc1ccc(Cl)cc1C(F)(F)F)n1ccnc1`: the compound was called inactive.

Regarding `CC[C@H](C)[C@H]1O[C@]2(C=C[C@@H]1C)C[C@@H]1C[C@@H](C/C=C(\C)[C@@H](O[C@H]3C[C@H](OC)[C@@H](O[C@H]4C[C@H](OC)[C@@H](NC)[C@H](C)O4)[C@H](C)O3)[C@@H](C)/C=C/C=C3\CO[C@@H]4[C@H](O)C(C)=C[C@@H](C(=O)O1)[C@]34O)O2`, the AC50 is 50 µM (active).

`CNc1cnn(-c2cccc(C(F)(F)F)c2)c(=O)c1Cl`: the compound was called inactive.

Take `CC(C1CC1)C(O)(Cn1cncn1)c1ccc(Cl)cc1` (stereo unspecified): the compound was called inactive.

Turning to `CC1=NNC(=O)N(/N=C/c2cccnc2)C1`, the result was inactive.

In the case of `Cc1cc(C2CC2)nc(Nc2ccccc2)n1`, the outcome was inactive.

As for `O=c1ccc(=O)[nH][nH]1`, the result was inactive.

For the compound `CC(=NC#N)N(C)Cc1ccc(Cl)nc1`, the result was inactive.

With `CCOP(=S)(OCC)Oc1ccc2c(C)c(Cl)c(=O)oc2c1`, the call was inactive.

On to `C[N+]1(C)CCCCC1`, for which the call was inactive.

For `CCCCOC(=O)c1ccccc1C(=O)O`, the result was inactive.

Turning to `COP(=O)(NC(C)=O)SC` (stereo unspecified), the compound was called inactive.

For the compound `COc1cccc(C(=O)NN(C(=O)c2cc(C)cc(C)c2)C(C)(C)C)c1C`, the compound was classed as inactive.

On to `CN(C)[C@@H]1C(=O)C(C(N)=O)=C(O)[C@@]2(O)C(=O)C3=C(O)c4c(O)cccc4[C@@](C)(O)[C@H]3[C@H](O)[C@@H]12`, for which the result was inactive.

Consider `C[Si](Cn1cncn1)(c1ccc(F)cc1)c1ccc(F)cc1`, for which the outcome was inactive.

With `CCCOc1nn(C(=O)NS(=O)(=O)c2ccccc2C(=O)OC)c(=O)n1C`, the compound was called inactive.

Take `C=C(C)[C@H]1Cc2c(ccc3c2O[C@@H]2COc4cc(OC)c(OC)cc4[C@@H]2C3=O)O1`: the compound was classed as inactive.

For the compound `FC(F)C(F)(F)OCC(Cn1cncn1)c1ccc(Cl)cc1Cl` (stereo unspecified), the call was inactive.

For the compound `O=[N+]([O-])c1cc(C(F)(F)F)c(Cl)c([N+](=O)[O-])c1Nc1ncc(C(F)(F)F)cc1Cl`, the call was inactive.

Consider `Cc1nn(-c2cc(NS(C)(=O)=O)c(Cl)cc2Cl)c(=O)n1C(F)F`, for which the call was inactive.

A short description of the next assay: CCTE_Shafer_MEA_acute_burst_number: CCTE's Neural Acute Assay for Single-Electrode Bursts, Shafer Lab (AID 2284013). Summed up:
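Rat cortical cultures, DIV 13/15; 40 min baseline, then 40 min with compound 0.03-40 uM, 37 C. Spikes: 300-5000 Hz band-pass, threshold 8x rms noise. Readout = % change in single-electrode bursts vs baseline, loss-of-signal fit.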
Take `CCc1cccc(C)c1N(C(=O)CCl)C(C)COC` (stereo unspecified): the AC50 was 14.8 µM (active).

Turning to `CC(C)=CC1C(C(=O)OCN2C(=O)C3=C(CCCC3)C2=O)C1(C)C` (stereo unspecified), the call was inactive.

`CCc1cnc(C2=NC(C)(C(C)C)C(=O)N2)c(C(=O)O)c1` (stereo unspecified): the compound was classed as inactive.

On to `Nc1c(Cl)cc([N+](=O)[O-])cc1Cl`, for which the call was inactive.

In the case of `COP(=O)(OC)C(O)C(Cl)(Cl)Cl` (stereo unspecified), the result was inactive.

Regarding `CCCOCC(=Nc1ccc(Cl)cc1C(F)(F)F)n1ccnc1`, the AC50 is 0.686 µM (active).

On to `CC[C@H](C)[C@H]1O[C@]2(C=C[C@@H]1C)C[C@@H]1C[C@@H](C/C=C(\C)[C@@H](O[C@H]3C[C@H](OC)[C@@H](O[C@H]4C[C@H](OC)[C@@H](NC)[C@H](C)O4)[C@H](C)O3)[C@@H](C)/C=C/C=C3\CO[C@@H]4[C@H](O)C(C)=C[C@@H](C(=O)O1)[C@]34O)O2`, for which the AC50 is 7.43 nM (active) and 28.2 nM (active).

In the case of `CC1=NNC(=O)N(/N=C/c2cccnc2)C1`, the result was inactive.

Regarding `CC(=NC#N)N(C)Cc1ccc(Cl)nc1`, the compound was classed as inactive.

Regarding `CCOP(=S)(OCC)Oc1ccc2c(C)c(Cl)c(=O)oc2c1`, the AC50 is 1.94 µM (active).

`C[N+]1(C)CCCCC1`: the compound was classed as inactive.

Consider `COP(=O)(NC(C)=O)SC` (stereo unspecified), for which the call was inactive.

Take `CN(C)[C@@H]1C(=O)C(C(N)=O)=C(O)[C@@]2(O)C(=O)C3=C(O)c4c(O)cccc4[C@@](C)(O)[C@H]3[C@H](O)[C@@H]12`: the compound was called inactive.

For the compound `C[Si](Cn1cncn1)(c1ccc(F)cc1)c1ccc(F)cc1`, the AC50 was 4.3 µM (active).

Consider `C=C(C)[C@H]1Cc2c(ccc3c2O[C@@H]2COc4cc(OC)c(OC)cc4[C@@H]2C3=O)O1`, for which the compound was called inactive.

As to `FC(F)C(F)(F)OCC(Cn1cncn1)c1ccc(Cl)cc1Cl` (stereo unspecified), the outcome was inactive.

Consider `O=[N+]([O-])c1cc(C(F)(F)F)c(Cl)c([N+](=O)[O-])c1Nc1ncc(C(F)(F)F)cc1Cl`, for which the AC50 was 0.322 µM (active).

Another assay in a line: CCTE_Shafer_MEA_acute_burst_duration_mean: CCTE's Neural Acute Assay for Mean Burst Duration, Shafer Lab (AID 2284014).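 Note: hits are decreases in mean burst duration relative to DMSO controls.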 Summed up: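 Primary rat cortical neurons on 16-electrode MEA wells, treated on DIV 13 or 15 with compound (0.03-40 uM; ≥3 wells each). 40-min baseline and 40-min exposure recordings at 37 C; percent change in mean burst duration per well versus DMSO.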
With `CCc1cccc(C)c1N(C(=O)CCl)C(C)COC` (stereo unspecified), the compound was called inactive.

With `CC(C)=CC1C(C(=O)OCN2C(=O)C3=C(CCCC3)C2=O)C1(C)C` (stereo unspecified), the compound was called inactive.

On to `CCc1cnc(C2=NC(C)(C(C)C)C(=O)N2)c(C(=O)O)c1` (stereo unspecified), for which the outcome was inactive.

Regarding `Nc1c(Cl)cc([N+](=O)[O-])cc1Cl`, the outcome was inactive.

As for `COP(=O)(OC)C(O)C(Cl)(Cl)Cl` (stereo unspecified), the compound was classed as inactive.

For the compound `CCCOCC(=Nc1ccc(Cl)cc1C(F)(F)F)n1ccnc1`, the AC50 is 6.29 µM (active).

As to `CC[C@H](C)[C@H]1O[C@]2(C=C[C@@H]1C)C[C@@H]1C[C@@H](C/C=C(\C)[C@@H](O[C@H]3C[C@H](OC)[C@@H](O[C@H]4C[C@H](OC)[C@@H](NC)[C@H](C)O4)[C@H](C)O3)[C@@H](C)/C=C/C=C3\CO[C@@H]4[C@H](O)C(C)=C[C@@H](C(=O)O1)[C@]34O)O2`, the AC50 was 38.2 µM (active) and 1.5 µM (active).

Regarding `CC1=NNC(=O)N(/N=C/c2cccnc2)C1`, the call was inactive.

`CC(=NC#N)N(C)Cc1ccc(Cl)nc1`: the compound was classed as inactive.

With `CCOP(=S)(OCC)Oc1ccc2c(C)c(Cl)c(=O)oc2c1`, the call was inactive.

As to `C[N+]1(C)CCCCC1`, the compound was called inactive.

`COP(=O)(NC(C)=O)SC` (stereo unspecified): the compound was classed as inactive.

Consider `CN(C)[C@@H]1C(=O)C(C(N)=O)=C(O)[C@@]2(O)C(=O)C3=C(O)c4c(O)cccc4[C@@](C)(O)[C@H]3[C@H](O)[C@@H]12`, for which the compound was classed as inactive.

Turning to `C[Si](Cn1cncn1)(c1ccc(F)cc1)c1ccc(F)cc1`, the compound was classed as inactive.

For the compound `C=C(C)[C@H]1Cc2c(ccc3c2O[C@@H]2COc4cc(OC)c(OC)cc4[C@@H]2C3=O)O1`, the compound was called inactive.

In the case of `FC(F)C(F)(F)OCC(Cn1cncn1)c1ccc(Cl)cc1Cl` (stereo unspecified), the compound was called inactive.

Turning to `O=[N+]([O-])c1cc(C(F)(F)F)c(Cl)c([N+](=O)[O-])c1Nc1ncc(C(F)(F)F)cc1Cl`, the AC50 is 1.59 µM (active).
